Our source for the cytotoxicity call values is the antibiotic and cytotoxicity screens of Wong et al. (2023).

The campaign covered roughly 39,000 compounds. About 3,300 (8.5%) were called active. For the sample, actives were picked, then their nearest neighbours and some compounds at random.

This test deals with HepG2. The test is described as follows: cytotoxicity call (relative viability < 0.9). The following applies: 10 µM.
Take `C[C@@H]1CN([C@H](C)CO)C(=O)c2cc(NC(=O)CCCCCC(=O)Nc3ccccc3N)ccc2O[C@H]1CN(C)CC1CCCCC1`: the cytotoxicity call was “inactive”.

For `CN(C)c1nc2ncnc(N)c2[nH]1`, the cytotoxicity call is “inactive”.

With `Cc1ccc(S(=O)(=O)N(C)C[C@@H]2Oc3ccc(NC(=O)Nc4ccc(C(F)(F)F)cc4)cc3C(=O)N([C@H](C)CO)C[C@@H]2C)cc1`, the cytotoxicity call was “active”.

Take `C[C@@H]1CN([C@@H](C)CO)C(=O)CCCn2nncc2CO[C@H]1CN(C)S(=O)(=O)c1ccc(-c2ccccc2)cc1`: the cytotoxicity call was “inactive”.

As to `C[C@H]1CN([C@@H](C)CO)C(=O)Cc2cc(NC(=O)Nc3ccc(C(F)(F)F)cc3)ccc2O[C@@H]1CN(C)Cc1ccc(Cl)c(Cl)c1`, the cytotoxicity call was “inactive”.

Consider `CC(C)NC(=O)Nc1ccc2c(c1)C(=O)N([C@@H](C)CO)C[C@@H](C)[C@@H](CN(C)C(=O)Nc1ccc(C(F)(F)F)cc1)OCCCC[C@H](C)O2`, for which the cytotoxicity call is “inactive”.

Turning to `Cc1ccc(S(=O)(=O)Nc2cccc3c2O[C@H](CN(C)Cc2ccc(Oc4ccccc4)cc2)[C@@H](C)CN([C@@H](C)CO)C3=O)cc1`, the cytotoxicity call is “inactive”.

With `C[C@@H]1CN([C@@H](C)CO)S(=O)(=O)c2ccc(-c3ccncc3)cc2O[C@@H]1CN(C)S(=O)(=O)c1ccccc1F`, the cytotoxicity call was “inactive”.

With `C[C@H](CO)N1C[C@H](C)[C@@H](CN(C)Cc2ccc(Cl)c(Cl)c2)Oc2ccc(NC(=O)Cc3ccccc3)cc2CC1=O`, the cytotoxicity call was “inactive”.

On to `C[C@@H]1CN([C@H](C)CO)S(=O)(=O)c2ccc(-c3cncnc3)cc2O[C@H]1CN(C)C(=O)NC1CCCC1`, for which the cytotoxicity call was “inactive”.

In the case of `Cc1ccc(S(=O)(=O)Nc2ccc3c(c2)CC(=O)N([C@@H](C)CO)C[C@H](C)[C@H](CN(C)S(C)(=O)=O)O3)cc1`, the cytotoxicity call was “inactive”.

For the compound `C[C@H](CO)N1C[C@H](C)[C@H](CN(C)C(=O)Nc2ccc(C(F)(F)F)cc2)Oc2ncc(C3=CCCC3)cc2C1=O`, the cytotoxicity call was “inactive”.

On to `C[C@H]1CN([C@@H](C)CO)C(=O)c2cc(NC(=O)Cc3cn(C)c4ccccc34)ccc2O[C@@H]1CN(C)Cc1ccc(Oc2ccccc2)cc1`, for which the cytotoxicity call was “active”.

On to `O=c1c(O)cccc2cc(O)c(O)c(O)c12`, for which the cytotoxicity call was “inactive”.

For the compound `CC(=O)NCCCC[C@@H]1NC(=O)[C@H]2C[C@@H](C(=O)NCCCC[N+](C)(C)C)[C@@H](c3cccc(OCCO)c3)N2C1=O`, the cytotoxicity call was “inactive”.

`C[C@H](CO)N1C[C@H](C)[C@H](CN(C)Cc2ccc(Oc3ccccc3)cc2)Oc2ccc(NS(=O)(=O)c3ccccc3)cc2C1=O`: the cytotoxicity call is “inactive”.

As for `C[C@H]1CCCCO[C@@H](CN(C)Cc2ccncc2)[C@@H](C)CN([C@@H](C)CO)C(=O)c2cc(NC(=O)Nc3ccccc3)ccc2O1`, the cytotoxicity call was “inactive”.

For `C[C@@H]1CN([C@@H](C)CO)C(=O)Cc2cc(NC(=O)CCC(F)(F)F)ccc2O[C@H]1CN(C)Cc1ccc(Oc2ccccc2)cc1`, the cytotoxicity call was “active”.

Consider `Cc1ccc(S(=O)(=O)Nc2ccc3c(c2)CC(=O)N([C@@H](C)CO)C[C@@H](C)[C@@H](CN(C)S(=O)(=O)c2cn(C)cn2)O3)cc1`, for which the cytotoxicity call is “inactive”.

As for `C[C@H](CO)N1C[C@H](C)[C@H](CN(C)Cc2ccc(Cl)c(Cl)c2)Oc2c(NC(=O)Nc3ccc4c(c3)OCO4)cccc2C1=O`, the cytotoxicity call was “inactive”.

Regarding `COc1ccc(NC(=O)Nc2ccc3c(c2)C(=O)N([C@H](C)CO)C[C@@H](C)[C@H](CN(C)S(=O)(=O)c2ccc(OC)cc2)OCCCC[C@@H](C)O3)cc1`, the cytotoxicity call is “active”.

As for `O=C(C[C@@H]1CC=CC[C@H](NC(=O)OCC2c3ccccc3-c3ccccc32)C(=O)O[C@@H](c2ccccc2)CNC1=O)N[C@@H](CO)Cc1ccccc1`, the cytotoxicity call is “inactive”.

Turning to `C[C@@H]1CCCCO[C@@H](CN(C)Cc2ccc(C(F)(F)F)cc2)[C@@H](C)CN([C@H](C)CO)C(=O)c2cc(NC(=O)CCCN(C)C)ccc2O1`, the cytotoxicity call is “inactive”.

`COc1ccc(N(C(=O)CCl)[C@@H](C(=O)NCCc2ccccc2)c2ccc(Cl)s2)cc1Cl`: the cytotoxicity call is “active”.

On to `Cc1ccc(S(=O)(=O)N(C)C[C@H]2Oc3ccc(NC(=O)C4CC4)cc3C(=O)N([C@@H](C)CO)C[C@H]2C)cc1`, for which the cytotoxicity call was “inactive”.

As for `CO[C@H]1CN(C)C(=O)c2cc(NS(=O)(=O)c3ccccc3)ccc2OC[C@H](C)N(C(=O)NC(C)C)C[C@@H]1C`, the cytotoxicity call was “inactive”.

Turning to `C[C@@H]1[C@@H]([Si](C)(C)F)[C@H](CC(=O)N(CCO)Cc2ccccc2)O[C@@]12C(=O)N(c1ccccc1)c1ccccc12`, the cytotoxicity call is “active”.

Turning to `CC1CCC(NC(=O)N(CCCl)[NH2+][O-])CC1` (stereo not drawn), the cytotoxicity call was “inactive”.

For the compound `CCN1CCC(N(C)S(=O)(=O)c2cn(C)c(=O)n(C)c2=O)CC1`, the cytotoxicity call is “inactive”.

With `C[C@@H]1CN([C@@H](C)CO)C(=O)Cc2cc(NS(C)(=O)=O)ccc2O[C@@H]1CN(C)Cc1ccc(C(F)(F)F)cc1`, the cytotoxicity call was “inactive”.

For the compound `C[C@H]1CCCCO[C@H](CN(C)C(=O)C2CCCCC2)[C@@H](C)CN([C@@H](C)CO)C(=O)c2cc(NS(=O)(=O)c3ccc(F)cc3)ccc2O1`, the cytotoxicity call was “inactive”.

For the compound `O=C(C[C@@H]1CC[C@H]2[C@@H](COC[C@@H](O)CN2C(=O)Nc2ccc3c(c2)OCO3)O1)N1CCN(c2ccccc2)CC1`, the cytotoxicity call is “inactive”.

Turning to `CC(OC1OCCN(C(C)c2nc(=O)[nH][nH]2)C1c1ccc(F)cc1)c1cc(C(F)(F)F)cc(C(F)(F)F)c1` (stereo not drawn), the cytotoxicity call is “active”.

Consider `C[C@@H]1CN([C@H](C)CO)C(=O)Cc2cc(NS(=O)(=O)c3ccc(F)cc3)ccc2O[C@@H]1CN(C)Cc1ccc(-c2ccccc2)cc1`, for which the cytotoxicity call was “active”.

For the compound `C[C@@H]1CN([C@@H](C)CO)C(=O)c2cc(NC(=O)Nc3ccc(F)cc3)ccc2O[C@@H](C)CCCCO[C@H]1CN(C)S(=O)(=O)c1ccccc1`, the cytotoxicity call is “inactive”.

For the compound `Cc1noc(C)c1NC(=O)N(C)C[C@@H]1Oc2c(NC(=O)Nc3ccc(C(F)(F)F)cc3)cccc2C(=O)N([C@H](C)CO)C[C@H]1C`, the cytotoxicity call is “inactive”.

With `Cc1ccc(C)c(S(=O)(=O)N2[C@@H]3CC[C@@H](C3)[C@H]2c2nc3cccc(OCc4ccc(F)cc4)c3[nH]2)c1`, the cytotoxicity call is “inactive”.

For `COc1ccc(CN(C)C[C@@H]2OCCCC[C@@H](C)Oc3ccc(NC(=O)Nc4ccc(F)cc4)cc3C(=O)N([C@H](C)CO)C[C@H]2C)cc1`, the cytotoxicity call was “active”.

In the case of `C[C@@H]1CN([C@H](C)CO)C(=O)Cc2cc(NC(=O)CCCCCC(=O)Nc3ccccc3N)ccc2O[C@@H]1CN(C)Cc1ccc(Cl)c(Cl)c1`, the cytotoxicity call was “active”.

On to `C[C@@H]1CN([C@@H](C)CO)C(=O)Cc2cc(NC(=O)CCN3CCOCC3)ccc2O[C@@H]1CN(C)C(=O)NC1CCCCC1`, for which the cytotoxicity call is “inactive”.

Regarding `CCCNC(=O)[C@@]1(c2ccc([N+](=O)[O-])cc2)CC(=O)N(CC23CC4CC(CC(C4)C2)C3)[C@@H]1c1ccc(CO)cc1I`, the cytotoxicity call was “inactive”.

As to `C[C@H](CO)N1C[C@H](C)[C@@H](CN(C)Cc2ccncc2)Oc2ccc(NC(=O)Nc3cccc4ccccc34)cc2CC1=O`, the cytotoxicity call was “active”.

Take `C[C@H]1CN([C@@H](C)CO)C(=O)Cc2cc(NC(=O)C3CC3)ccc2O[C@H]1CN(C)C(=O)Nc1ccccc1`: the cytotoxicity call is “inactive”.

Regarding `C[C@H]1CN([C@@H](C)CO)C(=O)Cc2cc(NC(=O)NC3CCCCC3)ccc2O[C@@H]1CN(C)Cc1ccc(C(=O)Nc2ccccc2N)cc1`, the cytotoxicity call is “inactive”.

As to `O=C(O[C@@H]1O[C@@H]2COC(=O)c3cc(Oc4c(C(=O)O)cc(O)c(O)c4O)c(O)c(O)c3-c3c(cc(O)c(O)c3O)C(=O)O[C@H]2[C@H](OC(=O)c2cc(O)c(O)c(O)c2)[C@H]1OC(=O)c1cc(O)c(O)c(O)c1)c1cc(O)c(O)c(O)c1`, the cytotoxicity call is “inactive”.

For the compound `C[C@H]1CN([C@@H](C)CO)S(=O)(=O)c2ccc(C#CC3CCCC3)cc2O[C@H]1CN(C)Cc1cncnc1`, the cytotoxicity call is “inactive”.

`C[C@@H]1CN([C@H](C)CO)C(=O)c2cc(NC(=O)C3CC3)ccc2O[C@@H]1CN(C)Cc1ccc(Oc2ccccc2)cc1`: the cytotoxicity call is “inactive”.

As to `Nc1cc(F)ccc1CO`, the cytotoxicity call is “inactive”.

In the case of `O=c1nc(Nc2ccccc2)cn[nH]1`, the cytotoxicity call is “inactive”.

For `C[C@@H]1CCCCO[C@H](CN(C)C(=O)Cc2ccccc2)[C@@H](C)CN([C@H](C)CO)C(=O)c2cc(NC(=O)Cc3ccccc3)ccc2O1`, the cytotoxicity call is “inactive”.

With `C[C@H]1CN([C@@H](C)CO)C(=O)c2cc(-c3cccnc3)cnc2O[C@H]1CN(C)Cc1ccc(-c2ccccc2)cc1`, the cytotoxicity call was “inactive”.

Regarding `C[C@@H]1CN([C@H](C)CO)C(=O)c2cc(NS(=O)(=O)c3ccccc3)ccc2O[C@@H](C)CCCCO[C@@H]1CN(C)S(C)(=O)=O`, the cytotoxicity call is “inactive”.

Regarding `C[C@@H]1CN([C@@H](C)CO)C(=O)c2cccc(NS(=O)(=O)c3cn(C)cn3)c2O[C@@H]1CN(C)S(=O)(=O)c1ccc(F)cc1`, the cytotoxicity call was “inactive”.

Turning to `CC(C)N1CC=C[C@@]23O[C@@H]4C=CCOC(=O)[C@@H]4[C@H]2C(=O)N([C@@H](C)CO)[C@@H]3C1=O`, the cytotoxicity call was “inactive”.

Regarding `C[C@@H]1CCCCO[C@@H](CN(C)Cc2ccc(C(=O)Nc3ccccc3N)cc2)[C@@H](C)CN([C@H](C)CO)C(=O)c2cc(NC(=O)CCC(F)(F)F)ccc2O1`, the cytotoxicity call is “inactive”.

Turning to `C[C@H](CO)N1C[C@H](C)[C@@H](CN(C)S(=O)(=O)c2ccc(Cl)cc2)OCCCC[C@H](C)Oc2ccc(NS(=O)(=O)c3ccc(Cl)cc3)cc2C1=O`, the cytotoxicity call was “inactive”.

`Cc1ccc(CN)s1`: the cytotoxicity call is “inactive”.

Regarding `Cc1cc(=O)n2ncnc2[nH]1`, the cytotoxicity call is “inactive”.
